Assay results from PubChem BioAssay (NCI).
The panel holds about 83,000 compounds, 20% with a hit somewhere; the sample as a whole holds those more often.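 Cells were grown in 96-well plates and exposed to the test compound at a single concentration for 48 hours; results are reported as percent growth, with values below 10 considered active.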 Active and inactive are the calls of the source.

How the values were obtained:
Assay in all cases: NCI-60 one-dose screen, 48 h (100 = growth as untreated, 0 = no growth, -100 = all killed)
HOP-92 NSCLC = conditions: 10 µM unless noted
NCI-H522 lung = conditions: 10 µM unless noted
K-562 leukemia = conditions: 10 µM unless noted
MALME-3M melanoma = conditions: 10 µM unless noted
SNB-19 CNS = conditions: 10 µM unless noted
U251 CNS = conditions: 10 µM unless noted
EKVX NSCLC = conditions: 10 µM unless noted
CCRF-CEM leukemia = conditions: 10 µM unless noted
SR leukemia = conditions: 10 µM
RPMI-8226 leukemia = conditions: 10 µM unless noted
OVCAR-4 ovarian = conditions: 10 µM unless noted
OVCAR-3 ovarian = conditions: 10 µM unless noted
BT-549 breast = conditions: 10 µM
MCF7 breast = conditions: 10 µM unless noted
HCC-2998 colon = conditions: 10 µM unless noted
COLO 205 colon = conditions: 10 µM
TK-10 renal = conditions: 10 µM unless noted
SK-OV-3 ovarian = conditions: 10 µM unless noted
T-47D breast = conditions: 10 µM unless noted

Measured: growth

Cc1cc(CCl)c(C)cc1CCl
active: OVCAR-3 ovarian 2.57% | MCF7 breast 7.03%
inactive: HOP-92 NSCLC 79.3% | NCI-H522 lung 55.5% | K-562 leukemia 63.8% | MALME-3M melanoma 82.9% | SNB-19 CNS 51% | U251 CNS 40.2% | EKVX NSCLC 106% | CCRF-CEM leukemia 19.7% | SR leukemia 11.9% | RPMI-8226 leukemia 26.4% | OVCAR-4 ovarian 83.4% | BT-549 breast 68.8% | HCC-2998 colon 71.4%

OC1(c2ccccc2F)c2ccccc2C2=NCCN21 (stereo unspecified)
inactive: HOP-92 NSCLC 78.9% | COLO 205 colon 101% | K-562 leukemia 88.7% | MALME-3M melanoma 97.2% | SNB-19 CNS 108% | U251 CNS 104% | EKVX NSCLC 97.8% | TK-10 renal 90.4% | CCRF-CEM leukemia 93% | SR leukemia 90.9% | RPMI-8226 leukemia 107% | OVCAR-4 ovarian 107% | SK-OV-3 ovarian 105% | OVCAR-3 ovarian 87.9% | T-47D breast 104% | BT-549 breast 110% | MCF7 breast 103% | HCC-2998 colon 100%

Nc1ncnc2c1c(C(=O)NO)cn2C1OC(CO)C(O)C1O (stereo unspecified)
active: HOP-92 NSCLC -37% | NCI-H522 lung -51.1% | COLO 205 colon -36.1% | K-562 leukemia -3.31% | MALME-3M melanoma -41.1% | EKVX NSCLC 6.87% | TK-10 renal 6.25% | CCRF-CEM leukemia -17.6% | SR leukemia -7.79% | RPMI-8226 leukemia -21.7% | OVCAR-4 ovarian 0.579% | SK-OV-3 ovarian -18.2% | BT-549 breast -0.861% | MCF7 breast -47.3% | HCC-2998 colon -38.7%
inactive: SNB-19 CNS 11.9% | U251 CNS 11.9%

Cc1cccc(N(C)c2cccc3c2C(=O)[Se]C3)c1C
active: SR leukemia 4.83%
inactive: HOP-92 NSCLC 81.4% | COLO 205 colon 27.1% | K-562 leukemia 48.2% | MALME-3M melanoma 63.7% | SNB-19 CNS 58.8% | U251 CNS 47% | EKVX NSCLC 19.9% | CCRF-CEM leukemia 56.1% | RPMI-8226 leukemia 81.9% | OVCAR-4 ovarian 40.7% | SK-OV-3 ovarian 188% | OVCAR-3 ovarian 66.3% | T-47D breast 73.4% | BT-549 breast 52.4% | MCF7 breast 49.6% | HCC-2998 colon 47.5%

COc1ccc(C(c2ccc(OC)cc2)C(Cl)(Cl)Cl)cc1
inactive: HOP-92 NSCLC 63.9% | NCI-H522 lung 60% | K-562 leukemia 65.7% | MALME-3M melanoma 91.8% | SNB-19 CNS 84% | U251 CNS 90.4% | EKVX NSCLC 95.7% | TK-10 renal 90.3% | CCRF-CEM leukemia 55.6% | SR leukemia 71.8% | RPMI-8226 leukemia 71.5% | SK-OV-3 ovarian 96.2% | T-47D breast 68.4% | BT-549 breast 110% | MCF7 breast 92.6% | HCC-2998 colon 94.4%

COc1cc(N(CCCl)CCCl)ccc1C=Nc1ccccc1C(=O)O
inactive: HOP-92 NSCLC 97.8% | NCI-H522 lung 32.8% | K-562 leukemia 95% | SNB-19 CNS 97.2% | TK-10 renal 124% | CCRF-CEM leukemia 97.5% | SR leukemia 84.1% | RPMI-8226 leukemia 97.2% | OVCAR-4 ovarian 104% | SK-OV-3 ovarian 105% | BT-549 breast 106% | MCF7 breast 93.7% | HCC-2998 colon 88.2%

COc1cc(C2(C#N)CCN(C)CC2)cc(OC)c1OC
inactive: HOP-92 NSCLC 100% | COLO 205 colon 107% | K-562 leukemia 97.5% | MALME-3M melanoma 113% | SNB-19 CNS 102% | EKVX NSCLC 112% | TK-10 renal 108% | CCRF-CEM leukemia 116% | RPMI-8226 leukemia 106% | OVCAR-4 ovarian 104% | SK-OV-3 ovarian 105% | OVCAR-3 ovarian 108% | T-47D breast 98.1% | BT-549 breast 101%

CCOC(=O)/C=C(\C)Nc1ccc(N/C(C)=C/C(=O)OCC)c2c1Oc1ccccc1O2
inactive: HOP-92 NSCLC 79% | COLO 205 colon 121% | K-562 leukemia 81.7% | MALME-3M melanoma 107% | U251 CNS 99.2% | EKVX NSCLC 89% | CCRF-CEM leukemia 43.2% | SR leukemia 78.3% | RPMI-8226 leukemia 83.2% | OVCAR-4 ovarian 114% | SK-OV-3 ovarian 107% | T-47D breast 103% | MCF7 breast 93.7% | HCC-2998 colon 120%

Nc1cccc2c1Oc1ccccc1O2
inactive: HOP-92 NSCLC 80.3% | COLO 205 colon 134% | K-562 leukemia 96.4% | MALME-3M melanoma 97.3% | SNB-19 CNS 114% | U251 CNS 99.6% | EKVX NSCLC 99.7% | TK-10 renal 115% | CCRF-CEM leukemia 87.7% | SR leukemia 102% | RPMI-8226 leukemia 95.9% | OVCAR-4 ovarian 115% | SK-OV-3 ovarian 184% | OVCAR-3 ovarian 103% | BT-549 breast 104% | MCF7 breast 137% | HCC-2998 colon 109%

CCCCCCCCCCOc1ccc(C(=O)Oc2ccc(CSP3(=O)OCC4OC(n5ccc(=O)[nH]c5=O)C(F)C4OP(=O)(O)OCC4OC(n5cnc6c(N)ncnc65)C(F)C4O3)cc2)cc1 (stereo unspecified)
inactive: HOP-92 NSCLC 85.4% | NCI-H522 lung 71.1% | K-562 leukemia 66.1% | MALME-3M melanoma 110% | SNB-19 CNS 103% | EKVX NSCLC 111% | CCRF-CEM leukemia 87.1% | SR leukemia 25.4% | RPMI-8226 leukemia 82.6% | OVCAR-4 ovarian 58.8% | OVCAR-3 ovarian 97.6% | T-47D breast 96.4% | BT-549 breast 87.7% | MCF7 breast 95.5% | HCC-2998 colon 102%
